The values that follow come from PubChem BioAssay AID1851 (National Center for Advancing Translational Sciences (NCATS), 2009).

Molecules are shown by their SMILES. Hit rate of the full screen: of about 16,000 compounds, about 4,000 (25%) were called active. Inconclusive results (about 26%) are left out. Calls come from the whole dose curve; as a rule, active = well fitted curve in the direction sought with a large enough effect; inconclusive = small, poorly fitted or top-dose-only effect, or effect the other way; inactive = no such curve, though single readings can be large or run the other way. A selection follows.
% is set by controls: 0 for no effect and ±100 for the full control effect.

The target of this experiment is Cytochrome P450 2C9 (Homo sapiens) (UniProt P11712). Kind of experiment: Cytochrome panel assay with activity outcomes. As to conditions: recombinant CYP, pro-luciferin dealkylation, luminescence, p450-cyp2c9; series mostly up to 57.1 µM; activity, negative = inhibition: at the top concentration.
Cytochrome P450 2C9 (Homo sapiens), sequence (P11712 whole entry, looked up): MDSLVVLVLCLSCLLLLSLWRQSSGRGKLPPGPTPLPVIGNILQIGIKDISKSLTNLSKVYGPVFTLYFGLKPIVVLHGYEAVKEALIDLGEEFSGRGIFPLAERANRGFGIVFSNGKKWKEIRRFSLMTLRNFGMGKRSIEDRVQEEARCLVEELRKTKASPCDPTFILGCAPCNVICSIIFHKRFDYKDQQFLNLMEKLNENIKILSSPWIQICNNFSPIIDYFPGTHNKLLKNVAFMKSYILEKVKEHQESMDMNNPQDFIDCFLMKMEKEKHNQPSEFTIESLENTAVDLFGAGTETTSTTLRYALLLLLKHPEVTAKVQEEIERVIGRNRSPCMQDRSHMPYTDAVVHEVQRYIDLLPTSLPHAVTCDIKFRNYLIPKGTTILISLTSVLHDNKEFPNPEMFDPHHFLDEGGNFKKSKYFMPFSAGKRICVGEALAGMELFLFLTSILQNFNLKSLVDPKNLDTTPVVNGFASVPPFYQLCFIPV
As for `CC(/C=C/c1ccccc1)=N/NC(=O)CNC(=O)c1ccc2c(c1)OCO2`, the “activity, negative = inhibition” value is -26% (inactive).

In the case of `C[C@@H](N=C(N)N)C(=O)O`, the activity, negative = inhibition is 11.8% [at 11.4 µM] (inactive). Take `CCc1c(C(=O)O)[nH]c2ccc(Br)cc12`: the AC50 is 15.8 µM (active).

On to `CS(=O)(=O)Nc1ccc([N+](=O)[O-])cc1Oc1ccccc1`, for which the AC50 was 3.16 µM (active). The same measure, in the same setting: in the case of `COC(=O)C/C=C\[C@@H](C)[C@@H](/C=N\O[C@@H](C)c1cc(-c2c(C)cc(C)cc2C)no1)NS(=O)(=O)c1ccc(C)cc1` it was 2.51 µM (active); in that of `CCCC1(C)Nc2ccccc2-c2nc3ccccc3n21` (stereo not given), 3.98 µM (active). `CN(C)CCCn1c2c3ccccc3ccc2c2oc(=O)c3ccccc3c21`: the activity, negative = inhibition is -5.42% [at 11.4 µM] (inactive). The same measure, in the same setting: in the case of `C[C@@]1(CCOCc2ccccc2)NC(=O)NC1=O` it was -8.7% [at 11.4 µM] (inactive). On the same count and under the same terms, under `c1cncc(CNc2cc(-c3ccoc3)ncn2)c1` stands 2% [at 2.29 µM] (inactive); under `O=C1c2ccccc2C(=O)N1CCCSc1ccccc1`, -22.7% [at 11.4 µM] (inactive); under `CCOC(=O)c1ccc(N/C=C/C(=O)c2ccc(OC)cc2)cc1`, 13.1% (inactive).

As for `COc1cccc(/C(O)=C2/C(=O)C(=O)N(Cc3cccnc3)C2c2ccco2)c1` (stereo not given), the concentration at half-maximal activity (AC50) was 0.398 µM (active). Regarding `Cc1ccc([N+](=O)[O-])cc1NC(=S)NC(=O)C(C)(C)C`, the AC50 is 0.708 µM (active). As to `NC(=O)[C@@H]1CCCN1Cc1ccc2c(c1)OCO2`, the activity, negative = inhibition is -2.9% [at 11.4 µM] (inactive). Regarding `COc1ccc(C2CC(=O)CC(=O)C2n2cncn2)cc1` (stereo not given), the “activity, negative = inhibition” value was -4.99% (inactive). For the molecule `Cc1ccc2nc(SCC(=O)Nc3nnc(SCC(N)=O)s3)[nH]c2c1`, the AC50 is 11.2 µM (active). Take `O=C(Nc1ccccc1C(=O)NCC1CCCO1)c1ccc(Cl)cc1Cl` (stereo not given): the half-maximal activity concentration (AC50) is 10 µM (active). Consider `CS(=O)(=O)N1CCC2(CCCN(c3ncccn3)C2)CC1`, for which the “activity, negative = inhibition” value is -13.1% (inactive). For the molecule `CC(C)(C)c1cc2cccnc2n1Cc1ccccc1`, the “activity, negative = inhibition” value was 1.4% (inactive). Same read-out and setting: under `COc1ccccc1CN1CC[C@@]2(CCCN(S(=O)(=O)c3ccccc3)C2)C1` stands -6.93% (inactive).

Turning to `COc1cc2nc(N(C)CCCNC(=O)[C@@H]3CCCO3)nc(N)c2cc1OC`, the activity, negative = inhibition was -16.9% [at 25.6 µM] (inactive).

Take `O=C(Cc1ccc(Br)cc1)Nc1ccccc1Sc1ccccc1`: the concentration at half-maximal activity (AC50) is 2.82 µM (active). For `Cc1nc2ccccc2n1CC(=O)N/N=C\C=C\c1ccccc1`, the half-maximal activity concentration (AC50) was 7.08 µM (active). As for `CC1=NOC(=O)/C1=C\c1ccc(-c2ccc(Cl)cc2Cl)o1`, the AC50 is 10 µM (active). With `COc1ccc(COC(=O)N/N=C(\C)CC(=O)Nc2c(C)cc(C)cc2C)cc1`, the concentration at half-maximal activity (AC50) was 14.1 µM (active).

With `Cc1ccc(S(=O)(=O)N2CCN(C(=O)c3ccccc3)C2C(C)C)cc1` (stereo not given), the AC50 – broadly, the concentration giving half of the maximal activity seen – was 25.1 µM (active). Turning to `Cc1cc([C@](C)(N)C(=O)O)ccc1P(=O)(O)O`, the “activity, negative = inhibition” value is -9.49% (inactive).

As for `CN(Cc1ccccc1)C(=O)CC(c1ccccc1)c1cc(Cl)ccc1O` (stereo not given), the AC50 was 4.47 µM (active). For `CC(C)(CN)CN`, the activity, negative = inhibition is 2.97% [at 11.4 µM] (inactive). On the same count and under the same terms, in the case of `COc1cccc(-c2nccc(NCc3cnc(C)cn3)n2)c1` it was -10.6% [at 2.29 µM] (inactive); in that of `C[C@H]1CN(CCO)CCN1c1ccccc1`, -1.76% [at 11.4 µM] (inactive). For the molecule `C/C(CCN1CCCCc2nc(C)c(C)cc21)=N\O[C@@H](C)CN1CCCCc2nc(C)c(C)cc21`, the activity, negative = inhibition is 7.62% [at 11.4 µM] (inactive). For `COCC(=O)N1CCC[C@@]2(CCN(C(c3ccccc3)c3ccccc3)C2)C1`, the “activity, negative = inhibition” value was -20.6% (inactive). With `O=C(CSCC(=O)OCn1nnc2ccccc2c1=O)Nc1ccc(Cl)cc1`, the AC50 was 12.6 µM (active).

Turning to `CC(=O)NC(NC(C)=O)c1ccc(Br)cc1`, the AC50 entry was “inactive”. Turning to `Cc1n[nH]c(C)c1N=Nc1cc(Cl)ccc1Cl`, the “activity, negative = inhibition” value was 1.79% (inactive). Still for that read-out and setting: in the case of `O=C(Oc1ccccc1)N1CCC2(CC1)CCN(c1cccc(-c3ccccc3)c1)CC2` it was -2.21% (inactive). With `COc1ccc(C(=O)N2CC3(CC(c4ccc(Cl)cc4)=NO3)C[C@H]2C(=O)NCC(N)=O)cc1` (stereo not given in full), the “activity, negative = inhibition” value was 18.7% (inactive). In the case of `O=C1CC[C@](CCc2nc3ccccc3[nH]2)(c2ccccc2)C(=O)N1`, the activity, negative = inhibition is -12.8% [at 11.4 µM] (inactive). The same measure, in the same setting: in the case of `COc1ccc(-c2nc(CSCC(=O)NCC3CCCO3)c(C)o2)cc1OC` (stereo not given) it was -29.9% (inactive). With `O=C(c1ccc([N+](=O)[O-])cc1)[C@@H](Br)[C@@H](Br)c1ccnc2ccccc12`, the concentration at half-maximal activity (AC50) was 3.16 µM (active). `CC1(C)C2([N+](=O)[O-])CN3CC1([N+](=O)[O-])CN(C2)C3c1ccccc1` (stereo not given): the “activity, negative = inhibition” value is -20.9% (inactive). As to `COc1cccc(-c2nc(N(C)Cc3ccco3)c3ccccc3n2)c1`, the “activity, negative = inhibition” value is -10.2% [at 2.29 µM] (inactive). On to `COc1ccc(C(=O)[C@H](Br)[C@H](Br)C(=O)O)cc1`, for which the activity, negative = inhibition was -11.2% [at 11.4 µM] (inactive). Turning to `O=C(Nc1ccc(Cl)cc1Cl)c1cccc(N2C(=O)C=CC2=O)c1`, the AC50 is 11.2 µM (active).
